Measured values as given in the supplement of paper PMC8975748.
Where a name gives a salt, the structure may show the parent alone. ± gives the standard deviation of the averaged measurements.

Tested on: Saccharomyces cerevisiae BY4741 SeMeCo community
Test: mean cell size (pixel area) (pixels); higher = larger cells
Conditions: 10 µM; 24 h; SM minimal medium
In short: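 Yeast cells were fixed with paraformaldehyde, imaged by automated confocal microscopy and analysed in Harmony to obtain mean cell pixel area per well. They came from a four-plasmid fluorescent Saccharomyces cerevisiae BY4741 community, each plasmid complementing one auxotrophy and carrying a fluorescent marker. Before imaging, 70 µl of culture at OD600 = 0.3 was incubated for 24 h in SM medium in 384-well plates predosed acoustically with drug (final 10 µM). Values are means of 3 replicates. Same SeMeCo high-content imaging drug screen: Selleck FDA-approved drugs at 10 µM, 24 h in SM medium, 384-well plates, 3 replicates.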

Structure (SMILES)	mean cell size
COc1ccc2[nH]c([S@@+]([O-])Cc3ncc(C)c(OC)c3C)nc2c1 [NEXIUM (esomeprazole magnesium)]	12.5 ± 0.14
CC(NCCC(c1ccccc1)c1ccccc1)c1ccccc1 (stereo not given) [Fendiline hydrochloride]	12.1 ± 0.2
CC1=CC[C@@](O)(C(C)C)CC1 [Terpinen-4-ol]	12.39 ± 0.073
CC(C)COc1ccc(CNC(=O)N(Cc2ccc(F)cc2)C2CCN(C)CC2)cc1 [Pimavanserin]	12.4 ± 0.25
Cc1ncc([N+](=O)[O-])n1CCOC(=O)c1ccccc1 [Metronidazole Benzoate]	12.382 ± 0.0058
NS(=O)(=O)c1cc(C(=O)O)c(NCc2ccco2)cc1Cl [Furosemide]	12.5 ± 0.21
COc1cc2c(cc1OC)C(=O)C(CC1CCN(Cc3ccccc3)CC1)C2 (stereo not given) [Donepezil HCl]	12 ± 0.22
C[C@H](Nc1ncnc2nc[nH]c12)c1cc2cccc(Cl)c2c(=O)n1-c1ccccc1 [Duvelisib (IPI-145, INK1197)]	12.37 ± 0.1
C=C1c2cccc(O)c2C(=O)C2=C(O)[C@]3(O)C(=O)C(C(N)=O)=C(O)[C@@H](N(C)C)[C@@H]3[C@@H](O)[C@H]12 [Methacycline HCl]	12.2 ± 0.23
O=c1[nH]cnc2c1ncn2[C@@H]1O[C@H](CO)[C@@H](O)[C@H]1O [Isoprinosine]	12 ± 0.19
Nc1ccc(S(=O)(=O)NC(=O)c2ccccc2)cc1 [Sulfabenzamide]	12.5 ± 0.4
C#C[C@]1(O)CC[C@H]2[C@@H]3CCc4cc(O)ccc4[C@H]3CC[C@@]21C [Ethinyl Estradiol]	12.8 ± 0.2
CN1CCCN=C1/C=C/c1cccs1 [Pyrantel Pamoate]	12.8 ± 0.19
CN(C)CCCN1c2ccccc2Sc2ccccc21 [Promazine hydrochloride]	12.5 ± 0.15
Cc1cccc(Nc2ccccc2C(=O)O)c1C [Mefenamic Acid]	12.4 ± 0.21
COc1ccc(NS(=O)(=O)c2ccc(N)cc2)nn1 [Sulfamethoxypyridazine]	12.2 ± 0.35
CO[C@@]1(NC(=O)C(C(=O)O)c2ccc(O)cc2)C(=O)N2C(C(=O)O)=C(CSc3nnnn3C)CO[C@@H]21 (stereo not given in full) [Latamoxef sodium]	12.7 ± 0.16
CC(C)(C)C(=O)C(Oc1ccc(Cl)cc1)n1ccnc1 (stereo not given) [Climbazole]	11.3 ± 0.047
CCN(CC)CCNC(=O)c1cc(Cl)c(N)cc1OC [Metoclopramide HCl]	12.4 ± 0.31
Cc1ccnc(NS(=O)(=O)c2ccc(N)cc2)n1 [Sulfamerazine]	12.5 ± 0.16

Structure (SMILES)	mean cell size
COc1cc(N)c(Cl)cc1C(=O)NC1CCN(CCCOc2ccc(F)cc2)CC1OC (stereo not given) [Cisapride hydrate]	12.52 ± 0.044
Cc1cccc(C)c1NC(=O)C1CCCCN1C (stereo not given) [Mepivacaine]	12.2 ± 0.28
CCCCOc1ccc(CC(=O)NO)cc1 [Bufexamac]	12.53 ± 0.12
COc1ccc([C@H]2CNC(=O)C2)cc1OC1CCCC1 [S- (+)-Rolipram]	12.43 ± 0.11
CN(Cc1ccc(C(C)(C)C)cc1)Cc1cccc2ccccc12 [Butenafine HCl]	12.2 ± 0.22
CC1=C(CC(=O)O)c2cc(F)ccc2/C1=C\c1ccc([S+](C)[O-])cc1 (stereo not given) [Sulindac]	12.4 ± 0.21
CCC(=O)O[C@@H]1CC(=O)O[C@H](C)C/C=C/C=C/[C@H](O)[C@H](C)C[C@H](CC=O)[C@H](O[C@@H]2O[C@H](C)[C@@H](O[C@H]3C[C@@](C)(O)[C@@H](OC(=O)CC)[C@H](C)O3)[C@H](N(C)C)[C@H]2O)[C@H]1OC [Midecamycin]	12.33 ± 0.1
CCN(CC)CC#CCOC(=O)C(O)(c1ccccc1)C1CCCCC1 (stereo not given) [Oxybutynin]	12.5 ± 0.29
CCCCNC(=O)NS(=O)(=O)c1ccc(C)cc1 [Tolbutamide]	12.5 ± 0.33
CS(=O)(=O)c1ccc(C2=C(c3ccccc3)C(=O)OC2)cc1 [Rofecoxib]	12.3 ± 0.16
CCN1CC(CCN2CCOCC2)C(c2ccccc2)(c2ccccc2)C1=O (stereo not given) [Doxapram HCl]	12.5 ± 0.14
OC1(c2ccc(Cl)c(C(F)(F)F)c2)CCN(CCCC(c2ccc(F)cc2)c2ccc(F)cc2)CC1 [Penfluridol]	11.65 ± 0.089
Cc1cc2c(s1)Nc1ccccc1N=C2N1CCN(C)CC1 [Olanzapine]	12.5 ± 0.2
CN1[C@@H]2CC[C@H]1C[C@@H](OC(=O)c1c[nH]c3ccccc13)C2 [Tropisetron HCl]	12.57 ± 0.083
C=C1CCN([C@H](C)[C@](O)(Cn2cncn2)c2ccc(F)cc2F)CC1 [Efinaconazole]	11.3 ± 0.097
O=C1C(N(CO)C(=O)NCO)N(CO)C(=O)N1CO (stereo not given) [Diazolidinyl urea]	12.1 ± 0.16
NC12CC3CC(CC(C3)C1)C2 [Amantadine HCl]	12.6 ± 0.17
CN(C)CCc1c[nH]c2ccc(CS(=O)(=O)N3CCCC3)cc12 [Almotriptan Malate]	12.4 ± 0.14
CN1CCN(CC(=O)N2c3ccccc3C(=O)Nc3cccnc32)CC1 [Pirenzepine dihydrochloride]	11.97 ± 0.054
CC(C)c1nc(N(C)S(C)(=O)=O)nc(-c2ccc(F)cc2)c1/C=C/[C@@H](O)C[C@@H](O)CC(=O)O [Rosuvastatin]	11.22 ± 0.092
